The values that follow come from ChEMBL document CHEMBL4888484, “Replenishing the malaria drug discovery pipeline: Screening and hit evaluation of the MMV Hit Generation Library 1 (HGL1) against asexual blood stage Plasmodium falciparum ,using a nano luciferase reporter read-out” (2022).

In all, about 4,800 compounds went through this assay and about 410 (8.5%) showed an effect of 50% or more. The full list was thinned out, with strong results kept by preference.

This experiment deals with Plasmodium falciparum. Nature of the experiment: Confirmatory screen in NF54 pLDH assay, in single point, at 2uM, 72h. Type of experiment: functional, Erythrocyte. Conditions: timepoint 72 hour.
As usually defined, the % Inhibition is the change of the read-out against control, counted positive when it falls. On to `CNCCc1cc(OC)c(OC)c2c1ccc1cc(OC)c(OC)cc12`, for which the “% Inhibition” value is 7%. Under `Cc1ccccc1[C@H](C)NC1=NCCO1` stands 6%; under `COC(=O)COc1ccc(C#N)c(Cl)c1`, 1%; under `c1ccc2c(CCNC3(c4nnnn4C4CCCCC4)CCCCC3)c[nH]c2c1`, 16%. In the case of `CCc1nsc(N2CCC3CCC(C2)N3C)n1` (stereo not drawn), the “% Inhibition” value is recorded as -12%.

In the case of `CCC(CC)c1cc([C@H]2CN3CC[C@H]2C[C@@H]3CNS(=O)(=O)Cc2ccccc2)nc(-c2ccncc2)n1`, the “% Inhibition” value turned out to be 60%. In the case of `O=C(N1CCN(C(c2ccccc2)c2ccccc2)CC1)C(O)(c1ccccc1)c1ccccc1`, the “% Inhibition” value is -14%. As for `CN(C)[C@@H](Cn1c(=O)[nH]c2ccccc2c1=O)c1ccco1`, the “% Inhibition” value is -13%. For `O=C1CCN(C(=O)c2ccc(F)c(Cl)c2)CC1` the value was 13%; for `CCN1C[C@]2(COC)CC[C@H](OC)[C@@]34C5C[C@@H]6[C@@H](OC)C[C@@](O)(C5[C@H]6OC(=O)c5ccccc5)[C@@H](CC23)C14` (stereo partly drawn), 13%; for `C[C@@H](Cc1ccc(O)cc1)NCc1cc[nH]n1`, 12%. Under `COc1cnc(C(F)(F)F)nc1N1CCNCC1` stands 9%; under `C=CCN(C)C[C@H]1CN2CC[C@H]1C[C@@H]2CNC(=O)Nc1ccc(OC(F)(F)F)cc1`, 17%; under `O[C@@]1(Cc2ccccc2)CN2CCC1CC2`, 3%. Consider `COCCn1ccc(C(=O)N[C@H]2CCc3nc(C(C)C)nn3C2)n1`, for which the “% Inhibition” value amounted to 1%. Under `C[C@@H]1N=C(c2ccccc2)c2cc(Cl)ccc2N(CC(=O)Nc2cccc(C(F)(F)F)c2)C1=O` stands 11%. Consider `O=C(c1ccccc1)c1cc(Cl)ccc1NC(=O)[C@H]1CC(=O)N(c2ccc(F)cc2)C1`, for which the “% Inhibition” value was determined as 96%. Regarding `O=C(NCc1ccc(Br)cn1)[C@H]1NCC12CCCC2`, the “% Inhibition” value worked out at 4%. For `O=C(Cc1noc2ccccc12)N1CC2CCCC(C1)N2` the value was 11%. For `Cc1c(C(=O)N2CCC3(CC2)OCCO3)oc2ccc3c(c12)[C@@H](O)CC1(CCCCC1)O3`, the “% Inhibition” value is 10%. In the case of `Cn1cc(Br)cc1C(=O)C(Cl)(Cl)Cl`, the “% Inhibition” value is reported as -6%. For `CN1CC2CN(Cc3ccccc3)CC(C1)C2=O`, the “% Inhibition” value is on record as -5%.

On to `O=C1CCN(C(=O)c2ccc(Cl)c(Cl)c2)CC1`, for which the “% Inhibition” value came to 12%. For `O=S(=O)(NC12CCCC1CNC2)c1onc(C2CC2)c1Cl` (stereo not drawn), the “% Inhibition” value is 97%. With `c1cc(N2CC[C@@]3(CCCNC3)C2)c2sccc2n1`, the “% Inhibition” value was 98%. Turning to `CCCS(=O)(=O)NC[C@H]1C[C@@H]2CCN1C[C@@H]2c1cc(C(CC)CC)nc(-c2ccncc2)n1`, the “% Inhibition” value was determined as 25%. For `Clc1ccc(C2CC(c3cccnc3)Nc3ncnn32)cc1` (stereo not drawn) the value was -11%. In the case of `C=CCCC(CN1C[C@H]2CC=CC[C@H]2C1)Oc1ncc(F)cn1` (stereo partly drawn), the “% Inhibition” value is listed as 64%. For `Cc1ccc(Cl)c(NC(=O)N2CCC[C@H](c3n[nH]c(=O)o3)C2)c1` the value was 2%.

`Cc1cc(=O)c(OCC(=O)N2CCN([C@@H](c3ccccc3)c3ccc(Cl)cc3)CC2)c[nH]1`: the “% Inhibition” value was found to be 74%. With `CCC(CC)c1cc([C@H]2CN3CC[C@H]2C[C@@H]3CNC(=O)Cc2cccs2)nc(-c2ccncc2)n1`, the “% Inhibition” value was determined as 7%. Turning to `CC(C)(C)NC(=O)C1CC2CCCCC2CN1` (stereo not drawn), the “% Inhibition” value is reported as 2%.

Turning to `COC(=O)CNc1cc(C)c([C@@](O)(C(=O)OC)C(F)(F)F)cc1OC`, the “% Inhibition” value is 6%. With `O=c1[nH]c2cc(NS(=O)(=O)c3ccc(C4CCCCC4)cc3)ccc2o1`, the “% Inhibition” value came to -14%. For `CC(C)(C)CC(C)(C)NCc1cccnc1`, the “% Inhibition” value is given as -1%. Regarding `CC(C)N1C(=O)NC(=O)C2(Cc3ccccc3N3CCN(Cc4ccccc4)CC32)C1=O` (stereo not drawn), the “% Inhibition” value was determined as 19%.

`Cc1ccc(CN2CC(=O)N(C)CC23CCCCC3)nc1`: the “% Inhibition” value is listed as -19%. For the molecule `CN1CCC(N(C)C2CCCCC2N(C)C(=O)Cc2ccc(O)cc2)CC1` (stereo not drawn), the “% Inhibition” value is 4%.
